# RE007 growth inh: less growth of the S. pombe RE007 Vpr strain; S. pombe RE007 Vpr strain, BacTiter-Glo ATP luminescence, 24 h; Potency, µM (doses to about 92.2 µM), for the others: at the top dose activity change, negative = less growth, most hits filed as inhibitors; actives 0.21% (n = 360,000); AID 651644; active means well fitted falling curve with a large enough effect; inconclusive means small, poorly fitted or top-dose-only effect; inactive means no such curve, though single readings can be large or run the other way; further: potency means the concentration at half of the fitted maximal effect; on the % scale 0 is the no-effect control and ±100 the full control effect; nearly all actives have a fitted effect of over 50% in size
#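 Fission yeast strain RE007, carrying one chromosomally integrated HIV-1 vpr copy, was seeded at OD 0.01 in PMG+AL medium with 23 nL pinned compound. After 24 h at 30 °C and 99% humidity, viability was read by BacTiter-Glo luminescence.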
# LmPK inh: LmPK (Leishmania mexicana) enzyme inhibition. Q27686. purified LmPK, Kinase-Glo ATP luminescence, 1 h. Potency, µM (series often up to 57.5 µM), for inactives: at the top dose activity change, negative = inhibition, most hits filed as inhibitors. actives 0.37% (n = 290,000). AID 1721; further: potency means the concentration at half of the fitted maximal effect; on the % scale 0 is the no-effect control and ±100 the full control effect
#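 Pyruvate kinase activity monitored as ATP production (luciferase luminescence). Conditions: 0.1 nM enzyme, 0.5 mM PEP, 0.1 mM ADP, 1 h, RT; normalized against uninhibited and no-enzyme wells.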
# Giardia FBPA inh: Giardia lamblia aldolase inhibition; purified Giardia FBPA; Potency, µM (highest dose often 59.6 µM), for inactives: at the top dose activity, negative = inhibition, hits mostly inhibitors; actives 0.71% (n = 290,000); further: potency means the concentration at half of the fitted maximal effect; on the % scale 0 is the no-effect control and ±100 the full control effect; nearly all actives have a fitted effect of over 55% in size
# Target sequence (A8B2U2 whole entry, looked up): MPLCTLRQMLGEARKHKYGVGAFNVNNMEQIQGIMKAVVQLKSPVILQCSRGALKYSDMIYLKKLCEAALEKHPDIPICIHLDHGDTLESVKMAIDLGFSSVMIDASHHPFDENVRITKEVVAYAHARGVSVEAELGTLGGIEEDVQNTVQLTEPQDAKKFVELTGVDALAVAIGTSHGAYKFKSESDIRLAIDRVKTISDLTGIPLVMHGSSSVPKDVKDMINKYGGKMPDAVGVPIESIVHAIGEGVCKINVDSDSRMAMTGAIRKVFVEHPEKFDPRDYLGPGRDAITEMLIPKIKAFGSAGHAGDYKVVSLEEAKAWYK
#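 40 nM FBPA preincubated 10 min at RT with compound (up to 57.5 uM final), then substrate plus GAPDH/TPI/NAD/arsenate coupling and diaphorase/resazurin added. Fluorescence read after 20 min at RT, 525/598 nm.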
# TbPYK inhibitor: T. brucei pyruvate kinase inhibition. Q57TT1. TbPYK enzyme, Kinase-Glo Plus ATP luminescence, 45 min. Potency, µM (doses to about 76.8 µM), inactives show at the highest dose activity, negative = inhibition, hits mostly inhibitors. actives 0.12% (n = 410,000). AID 624173; further: potency means the concentration at half of the fitted maximal effect; on the % scale 0 is the no-effect control and ±100 the full control effect; nearly all actives have a fitted effect of over 50% in size
#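 ADP (130 uM final) triggers the TbPYK reaction after compound addition; incubation is 45 min at room temperature. Kinase-Glo Plus is then added and luminescence imaged. Normalized data are fitted to concentration-effect curves.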
# CHX counter: affects cycloheximide protein synthesis inhibition readout, counter-screen; cell reporter, cycloheximide protein synthesis inhibition counterscreen; max response, %; actives 12% (n = 300,000); AID 2314; in the data active means max response mostly above about 13%, no sharp cut-off; inactive means mostly below about 14%; further: read at 38.3 µM for the half of the compounds with a filed dose; 0% is about no effect
# Shiga inhibitor: blocks Shiga toxin action in Vero cells; Vero cells, Shiga toxin protein synthesis inhibition reporter; inhibition, % at 38.7 µM; actives 9.2% (n = 290,000); AID 2315; in the data active means inhibition mostly above about 28%, no sharp cut-off; inactive means mostly below about 43%; further: 0% is about no effect
# An asterisk follows results filed as active; ? = inconclusive; . = no result given. Many of the other results were omitted from the sample, so hits are more common in it than they were. Unless noted, the call rests on the fitted dose curve; in most records, active means well fitted curve in the direction sought with a large enough effect; inconclusive means small, poorly fitted or top-dose-only effect, or another doubt; inactive means no such curve, though single readings can be large; an effect the other way counts as inactive or inconclusive.
SMILES,RE007 growth inh,LmPK inh,Giardia FBPA inh,TbPYK inhibitor,CHX counter,Shiga inhibitor
Cc1ccccc1OCCCC(=O)NC1CCCCC1,23.1%,-0.1%,17.8%,-0.2%,13.0*,.
O=C(CSC1=NCCS1)N1CCN(c2ccccc2)CC1,-0.7%,-2.4%,-2.6%,-0.3%,26.4*,38.4*
Cc1ccsc1C(=O)OCC(=O)N1CCc2ccccc2C1,8.9%,3.2%,-0.4%,-0.9%,45.2*,115.1*
COc1ccc(-n2c(SCC(=O)NCc3ccccc3)nc3n[nH]c(C)c3c2=N)cc1,.,.,.,-1.3%,.,.
CC1CCc2c(sc(NC(=O)c3ccccc3C(=O)O)c2C#N)C1 (configuration not stated),19.6%,1.1%,-0.6%,1.1%,9.9,42.8
COc1cc(N=C2C(=O)N3c4c(cccc42)C(C)=CC3(C)C)cc(OC)c1,-12.8%,-2.0%,-17.0%,16.6%,-3.1,11.0
O=[N+]([O-])c1ccc(COc2cccnc2)cc1,8.5%,6.7%,-0.7%,-2.6%,40.9*,55.5*
O=c1[nH]c2ccc(NCc3ccccc3OCc3ccc(Cl)cc3)cc2[nH]1,-8.1%,-0.8%,-1.2%,-6.6%,4.6,4.3
CCc1ccc(N(CC(=O)NC(C)(C)CC)C(=O)CCC(=O)Nc2nccs2)cc1,-3.4%,4.4%,9.4%,-25.6%,-2.2,-8.7
CCC(C)(C)NC(=O)c1ccc2c(c1)N(CC(=O)OC)C(=O)C(C)(C)O2,-20.0%,-2.3%,-0.4%,4.4%,8.0,5.4
COc1ccccc1/C=N/OC(=O)c1ccc(C)cc1,-5.9%,-2.9%,0.2%,-0.7%,11.3*,15.7
O=C(CCc1nnc(C2CCCCC2)o1)N1CCN(c2ccccc2F)CC1,12.3%,-8.1%,15.4%,-10.7%,70.9*,89.3*
Cc1c(C(=O)N2CCN(c3ccccn3)CC2)oc2ccccc12,-15.8%,14.1%,16.6%,-4.8%,20.3*,66.5*
CCOC(=O)c1sc(NC(=O)c2ccc(CC)s2)nc1C,10.8%,-2.5%,7.8%,2.0%,40.0*,105.4*
CCOC(=O)Cn1nc(NC(=O)c2cc(OC)cc(OC)c2)cc1C,0.5%,0.1%,4.4%,4.6%,4.7,-9.2
Cc1nn(Cc2ccccc2Cl)c(Cl)c1C(=O)OCC(=O)NCc1ccco1,13.1%,2.0%,6.5%,-3.3%,10.9*,10.4
CCCN(CCC)S(=O)(=O)c1ccc(N2CCCCS2(=O)=O)cc1,.,.,.,1.7%,.,.
COc1cc(NC(=O)C2Cc3ccccc3N2C(=O)c2ccccc2)cc(OC)c1 (configuration not stated),.,.,.,1.3%,.,.
CC(C)(C)c1csc(NC(=O)C2COc3ccccc3O2)n1 (configuration not stated),-12.8%,-2.9%,.,-3.0%,42.2*,87.0*
CCc1cc2cc(C(=O)Nc3ccc(C)cc3)sc2s1,11.4%,4.5%,6.3%,2.1%,10.8,22.3
N#Cc1cn(-c2ccccc2)nc1-c1ccccc1,4.0%,3.6%,14.4%,-12.7%,21.4*,25.2
C[C@H](NC(N)=O)C(=O)Nc1ccc2c(c1)OCO2,7.4%,1.2%,5.4%,-1.0%,23.4*,3.4
Cc1ccc(/C=C/C(=O)N2CCN(S(=O)(=O)c3ccc(C)c(C)c3)CC2)o1,24.7%,7.0%,-12.0%,14.1µM*,-1.8,-2.9
O=C(Oc1cccc(-c2cnc3ccccc3n2)c1)c1ccco1,-9.0%,8.9%,-5.5%,2.8%,45.4*,48.8
Cc1ccc(Oc2ncnc3sccc23)cc1,-1.8%,5.3%,-3.1%,8.7%,55.0*,90.5*
CC(C)(C)C(=O)COC(=O)c1c2c(nc3ccccc13)CCC2,-9.7%,-0.6%,-11.8%,0.6%,6.0,-16.4
COc1ccc(CCC(=O)OCC(=O)Nc2c(C)n(C)n(-c3ccccc3)c2=O)cc1,0.2%,.,.,0.0%,.,.
CCc1ccc(NS(=O)(=O)c2cccs2)cc1,-16.2%,3.6%,-2.6%,-16.1%,9.8,13.7
O=c1c(-c2cc(F)cc(F)c2)nc2cnc(N3CCNCC3)nc2n1-c1ccccc1,.,.,3.9%,.,.,.
O=C(NNc1c2ccccc2nc2ccccc12)c1ccc(Cl)cc1,-2.6%,-1.6%,-5.0%,-4.8%,-7.3,-10.9
